The full data set covers some 7,900 targets. This sample favours those with a hit. About 0.6% of all pairs of compound and target were hits. A number with no mark means an inactive call.
Columns and labels:
Assay in all cases: log2 fold change, soluble protein after heating vs DMSO (PISA); higher = thermal stabilisation; K562 cells, 10 uM, 30 min; active = over 0.2 and 3.5 SD of the protein, either way, in both replicates (recomputed)
IRAK-1-4 Inhibitor I = compound: C1COCCN1CCN2C3=CC=CC=C3N=C2NC(=O)C4=CC(=CC=C4)[N+](=O)[O-] [IRAK-1-4 Inhibitor I]
Outline: (§1)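 K562 cells at 2×10^6 cells/mL were treated with 10 μM compound for 30 min. Aliquots were heated for 3 min across 48°C-58°C, pooled, and extracted in PBS with 0.5% NP-40 at 4°C; soluble protein was the supernatant after 21,000xg for 90 min. Soluble protein was quantified by TMTpro 16plex LC-MS/MS with channel sums equalised, and reported as log2 fold change in thermal stability against DMSO controls, with values from duplicates.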

ibrutinib = compound: C=CC(=O)N1CCC[C@@H](n2nc(-c3ccc(Oc4ccccc4)cc3)c3c(N)ncnc32)C1 [ibrutinib]
Outline: as §1

[1] = compound: CC(=O)c1cnc2ccc(-c3cc(Cl)c(O)c(Cl)c3)nc2c1N[C@H]1CC[C@H](CN(C)C)CC1
Outline: as §1

ralimetinib = compound: CC(C)(C)Cn1c(N)nc2ccc(-c3[nH]c(C(C)(C)C)nc3-c3ccc(F)cc3)nc21 [ralimetinib]
Outline: as §1

[2] = compound: CC(C)(O)CC(=O)NCCn1ccc2ncnc(Nc3ccc(Oc4cccc(C(F)(F)F)c4)c(Cl)c3)c21
Outline: as §1

[3] = compound: CC(C)C1=C2N=C(C=C(N2N=C1)NCC3=CC=CC=C3)NCCCCCCN
Outline: as §1

[4] = compound: CC(C)C[C@@H](C=O)NC(=O)[C@H](CC(C)C)NC(=O)[C@H](CC(C)C)NC(=O)OCc1ccccc1
Outline: as §1

pinometostat = compound: CC(C)N(C[C@H]1O[C@@H](n2cnc3c(N)ncnc32)[C@H](O)[C@@H]1O)[C@H]1C[C@@H](CCc2nc3cc(C(C)(C)C)ccc3[nH]2)C1 [pinometostat]
Outline: as §1

[5] = compound: CC1=C(C(CC(=O)N1)C2=CC=C(C=C2)C(F)(F)F)C(=O)NC3=C(C=C4C(=C3)C=NN4)F
Outline: as §1

[6] = compound: CC1=C(C2=C(C=C1)C(=O)C3=CC=CC=C3N2CCCN)C
Outline: as §1

[7] = compound: CC1=C(C=C(C=C1)NC(=O)C2=CC(=CC=C2)C(C)(C)C#N)NC3=CC4=C(C=C3)N=CN(C4=O)C
Outline: as §1

[8] = compound: CC1=C(C=C(C=C1)NC(=O)C2=CC(=CC=C2)N(C)C)NC(=O)C3=CC=C(C=C3)O
Outline: as §1

[9] = compound: CC1=CC=C(C=C1)SC2=C3C=C(SC3=CN=C2)C(=O)N
Outline: as §1

[10] = compound: CC1=NC(=CC=C1)C2=C(N=C(N2)C(C)(C)C)C3=CC4=NC=CN=C4C=C3
Outline: as §1

Nexturastat A = compound: CCCCN(Cc1ccc(C(=O)NO)cc1)C(=O)Nc1ccccc1 [Nexturastat A]
Outline: as §1

vemurafenib = compound: CCCS(=O)(=O)Nc1ccc(F)c(C(=O)c2c[nH]c3ncc(-c4ccc(Cl)cc4)cc23)c1F [vemurafenib]
Outline: as §1

[11] = compound: CCCS(=O)(=O)Nc1ccc(F)c(C(=O)c2c[nH]c3ncc(Cl)cc23)c1F
Outline: as §1

[12] = compound: CCCc1cc(C)[nH]c(=O)c1CNC(=O)c1cc(-c2ccnc(N3CCN(C)CC3)c2)cc2c1cnn2C(C)C
Outline: as §1

givinostat = compound: CCN(CC)Cc1ccc2cc(COC(=O)Nc3ccc(C(=O)NO)cc3)ccc2c1 [givinostat]
Outline: as §1

barasertib = compound: CCN(CCCOc1ccc2c(Nc3cc(CC(=O)Nc4cccc(F)c4)[nH]n3)ncnc2c1)CCOP(=O)(O)O [barasertib]
Outline: as §1

HEXA (UniProt P06865)
Chain of UniProt P06865 (P06865 whole entry, looked up): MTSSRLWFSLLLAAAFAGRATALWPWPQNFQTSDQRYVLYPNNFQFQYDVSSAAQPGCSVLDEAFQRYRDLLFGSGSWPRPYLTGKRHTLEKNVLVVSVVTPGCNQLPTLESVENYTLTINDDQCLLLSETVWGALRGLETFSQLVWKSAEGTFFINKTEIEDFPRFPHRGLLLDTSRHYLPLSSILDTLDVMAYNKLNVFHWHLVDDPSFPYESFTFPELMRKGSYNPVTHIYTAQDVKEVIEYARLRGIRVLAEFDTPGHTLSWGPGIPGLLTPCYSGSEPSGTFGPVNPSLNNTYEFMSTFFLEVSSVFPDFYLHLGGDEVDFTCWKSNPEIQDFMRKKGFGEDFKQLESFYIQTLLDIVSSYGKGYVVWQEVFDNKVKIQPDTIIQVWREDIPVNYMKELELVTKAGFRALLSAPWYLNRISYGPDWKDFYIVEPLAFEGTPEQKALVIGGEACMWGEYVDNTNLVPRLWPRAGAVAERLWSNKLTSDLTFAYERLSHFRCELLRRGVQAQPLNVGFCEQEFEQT
log2 fold change (IRAK-1-4 Inhibitor I): 0.013
log2 fold change (ibrutinib): 0.004
log2 fold change [1]: 0.018
log2 fold change (ralimetinib): -0.062
log2 fold change [2]: 0.024
log2 fold change [3]: -0.179
log2 fold change [4]: 0.032
log2 fold change (pinometostat): -0.043
log2 fold change [5]: -0.003
log2 fold change [6]: -0.05
log2 fold change [7]: -0.046
log2 fold change [8]: 0.022
log2 fold change [9]: -0.019
log2 fold change [10]: 0.004
log2 fold change (Nexturastat A): -0.035
log2 fold change (vemurafenib): -0.006
log2 fold change [11]: -0.023
log2 fold change [12]: -0.023
log2 fold change (givinostat): -0.018
log2 fold change (barasertib): -0.001

GNAI3 (UniProt P08754)
Chain of UniProt P08754 (P08754 whole entry, looked up): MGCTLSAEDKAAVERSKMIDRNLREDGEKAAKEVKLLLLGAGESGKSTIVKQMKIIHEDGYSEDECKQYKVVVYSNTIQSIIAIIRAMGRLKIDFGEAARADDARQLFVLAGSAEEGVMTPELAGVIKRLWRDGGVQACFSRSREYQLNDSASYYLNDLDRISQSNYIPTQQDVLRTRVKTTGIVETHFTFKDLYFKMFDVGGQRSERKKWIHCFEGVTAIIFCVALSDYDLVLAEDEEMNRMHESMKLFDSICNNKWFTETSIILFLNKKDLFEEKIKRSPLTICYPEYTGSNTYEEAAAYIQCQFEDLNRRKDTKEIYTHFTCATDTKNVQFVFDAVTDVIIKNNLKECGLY
log2 fold change (IRAK-1-4 Inhibitor I): -0.007
log2 fold change (ibrutinib): 0.083
log2 fold change [1]: 0.027
log2 fold change (ralimetinib): 0.066
log2 fold change [2]: 0.083
log2 fold change [3]: 0.006
log2 fold change [4]: -0.03
log2 fold change (pinometostat): 0.024
log2 fold change [5]: 0.02
log2 fold change [6]: 0.038
log2 fold change [7]: 0.125
log2 fold change [8]: -0.012
log2 fold change [9]: -0.07
log2 fold change [10]: -0.021
log2 fold change (Nexturastat A): 0.072
log2 fold change (vemurafenib): 0.037
log2 fold change [11]: -0.025
log2 fold change [12]: 0.069
log2 fold change (givinostat): -0.263 (active)
log2 fold change (barasertib): 0

HDDC2 (UniProt Q7Z4H3)
Chain of UniProt Q7Z4H3 (Q7Z4H3 whole entry, looked up): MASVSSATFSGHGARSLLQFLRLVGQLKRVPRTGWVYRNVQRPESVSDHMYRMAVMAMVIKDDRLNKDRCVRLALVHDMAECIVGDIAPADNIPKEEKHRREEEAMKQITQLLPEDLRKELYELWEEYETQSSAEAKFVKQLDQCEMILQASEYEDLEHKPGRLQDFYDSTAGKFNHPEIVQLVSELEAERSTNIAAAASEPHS
log2 fold change (IRAK-1-4 Inhibitor I): 0.04
log2 fold change (ibrutinib): 0
log2 fold change [1]: 0.052
log2 fold change (ralimetinib): 0.085
log2 fold change [2]: 0.003
log2 fold change [3]: 0.074
log2 fold change [4]: 0
log2 fold change (pinometostat): -0.076
log2 fold change [5]: -0.006
log2 fold change [6]: -0.007
log2 fold change [7]: 0.009
log2 fold change [8]: -0.03
log2 fold change [9]: 0.014
log2 fold change [10]: 0.029
log2 fold change (Nexturastat A): -0.139
log2 fold change (vemurafenib): 0.004
log2 fold change [11]: 0.034
log2 fold change [12]: -0.018
log2 fold change (givinostat): -0.067
log2 fold change (barasertib): -0.022

IDI1 isoform 2 (UniProt Q13907)
Chain of UniProt Q13907 (Q13907 whole entry, looked up): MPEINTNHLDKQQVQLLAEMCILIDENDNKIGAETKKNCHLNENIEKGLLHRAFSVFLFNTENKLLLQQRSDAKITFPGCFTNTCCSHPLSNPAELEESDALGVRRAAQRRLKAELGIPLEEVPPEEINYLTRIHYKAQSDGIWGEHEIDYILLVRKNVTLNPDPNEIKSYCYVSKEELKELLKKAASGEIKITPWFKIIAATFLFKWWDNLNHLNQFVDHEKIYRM
log2 fold change (IRAK-1-4 Inhibitor I): 0.052
log2 fold change (ibrutinib): 0.034
log2 fold change [1]: -0.01
log2 fold change (ralimetinib): -0.04
log2 fold change [2]: 0.1
log2 fold change [3]: 0.077
log2 fold change [4]: -0.002
log2 fold change (pinometostat): -0.012
log2 fold change [5]: 0.04
log2 fold change [6]: -0.099
log2 fold change [7]: -0.017
log2 fold change [8]: -0.007
log2 fold change [9]: -0.015
log2 fold change [10]: 0.003
log2 fold change (Nexturastat A): -0.082
log2 fold change (vemurafenib): 0.005
log2 fold change [11]: -0.029
log2 fold change [12]: -0.185
log2 fold change (givinostat): -0.219
log2 fold change (barasertib): 0.024

FKBP4 (UniProt Q02790)
log2 fold change (IRAK-1-4 Inhibitor I): 0
log2 fold change (ibrutinib): -0.005
log2 fold change [1]: -0.006
log2 fold change (ralimetinib): -0.016
log2 fold change [2]: -0.036
log2 fold change [3]: -0.094
log2 fold change [4]: 0.002
log2 fold change (pinometostat): -0.032
log2 fold change [5]: -0.019
log2 fold change [6]: 0.013
log2 fold change [7]: 0.032
log2 fold change [8]: -0.037
log2 fold change [9]: 0.015
log2 fold change [10]: 0.045
log2 fold change (Nexturastat A): -0.027
log2 fold change (vemurafenib): 0.032
log2 fold change [11]: 0.06
log2 fold change [12]: -0.009
log2 fold change (givinostat): 0.012
log2 fold change (barasertib): 0.013

FBXO7 (UniProt Q9Y3I1)
Chain of UniProt Q9Y3I1 (Q9Y3I1 whole entry, looked up): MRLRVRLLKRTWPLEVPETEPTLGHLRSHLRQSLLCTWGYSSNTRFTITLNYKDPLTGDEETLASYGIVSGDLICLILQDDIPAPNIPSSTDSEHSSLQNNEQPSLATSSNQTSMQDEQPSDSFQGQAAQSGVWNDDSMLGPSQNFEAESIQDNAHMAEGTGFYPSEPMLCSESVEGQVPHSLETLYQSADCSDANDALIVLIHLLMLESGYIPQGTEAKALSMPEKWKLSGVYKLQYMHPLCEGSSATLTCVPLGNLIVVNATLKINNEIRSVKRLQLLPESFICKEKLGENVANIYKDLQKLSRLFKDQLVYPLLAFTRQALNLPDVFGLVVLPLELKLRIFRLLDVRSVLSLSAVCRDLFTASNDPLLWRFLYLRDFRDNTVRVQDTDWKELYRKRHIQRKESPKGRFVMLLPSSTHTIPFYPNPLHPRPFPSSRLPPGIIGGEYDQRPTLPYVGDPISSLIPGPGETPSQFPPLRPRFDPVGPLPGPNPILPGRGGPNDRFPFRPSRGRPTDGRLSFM
log2 fold change (IRAK-1-4 Inhibitor I): -0.008
log2 fold change (ibrutinib): 0.036
log2 fold change [1]: -0.024
log2 fold change (ralimetinib): -0.005
log2 fold change [2]: -0.068
log2 fold change [3]: 0.001
log2 fold change [4]: -0.013
log2 fold change (pinometostat): 0.042
log2 fold change [5]: -0.021
log2 fold change [6]: 0.044
log2 fold change [7]: -0.048
log2 fold change [8]: -0.028
log2 fold change [9]: 0.004
log2 fold change [10]: -0.014
log2 fold change (Nexturastat A): 0.047
log2 fold change (vemurafenib): 0.017
log2 fold change [11]: -0.022
log2 fold change [12]: -0.026
log2 fold change (givinostat): 0.03
log2 fold change (barasertib): 0.02

HPCAL1 (UniProt P37235)
log2 fold change (IRAK-1-4 Inhibitor I): 0.02
log2 fold change (ibrutinib): -0.015
log2 fold change [1]: 0.028
log2 fold change (ralimetinib): -0.117
log2 fold change [2]: -0.018
log2 fold change [3]: -0.081
log2 fold change [4]: -0.015
log2 fold change (pinometostat): -0.003
log2 fold change [5]: 0.001
log2 fold change [6]: -0.041
log2 fold change [7]: -0.022
log2 fold change [8]: 0.012
log2 fold change [9]: 0.048
log2 fold change [10]: 0.032
log2 fold change (Nexturastat A): -0.092
log2 fold change (vemurafenib): -0.017
log2 fold change [11]: 0.005
log2 fold change [12]: -0.076
log2 fold change (givinostat): -0.041
log2 fold change (barasertib): 0.019

HLTF (UniProt Q14527)
log2 fold change (IRAK-1-4 Inhibitor I): -0.026
log2 fold change (ibrutinib): -0.028
log2 fold change [1]: -0.134
log2 fold change (ralimetinib): -0.016
log2 fold change [2]: -0.022
log2 fold change [3]: 0.332 (active)
log2 fold change [4]: 0.109
log2 fold change (pinometostat): -0.024
log2 fold change [5]: -0.049
log2 fold change [6]: 0.176
log2 fold change [7]: 0.04
log2 fold change [8]: -0.014
log2 fold change [9]: -0.056
log2 fold change [10]: 0.038
log2 fold change (Nexturastat A): 0.019
log2 fold change (vemurafenib): 0.047
log2 fold change [11]: 0.048
log2 fold change [12]: 0.109
log2 fold change (givinostat): 0.018
log2 fold change (barasertib): 0.007

GCC2 (UniProt Q8IWJ2)
Chain of UniProt Q8IWJ2 (Q8IWJ2 whole entry, looked up): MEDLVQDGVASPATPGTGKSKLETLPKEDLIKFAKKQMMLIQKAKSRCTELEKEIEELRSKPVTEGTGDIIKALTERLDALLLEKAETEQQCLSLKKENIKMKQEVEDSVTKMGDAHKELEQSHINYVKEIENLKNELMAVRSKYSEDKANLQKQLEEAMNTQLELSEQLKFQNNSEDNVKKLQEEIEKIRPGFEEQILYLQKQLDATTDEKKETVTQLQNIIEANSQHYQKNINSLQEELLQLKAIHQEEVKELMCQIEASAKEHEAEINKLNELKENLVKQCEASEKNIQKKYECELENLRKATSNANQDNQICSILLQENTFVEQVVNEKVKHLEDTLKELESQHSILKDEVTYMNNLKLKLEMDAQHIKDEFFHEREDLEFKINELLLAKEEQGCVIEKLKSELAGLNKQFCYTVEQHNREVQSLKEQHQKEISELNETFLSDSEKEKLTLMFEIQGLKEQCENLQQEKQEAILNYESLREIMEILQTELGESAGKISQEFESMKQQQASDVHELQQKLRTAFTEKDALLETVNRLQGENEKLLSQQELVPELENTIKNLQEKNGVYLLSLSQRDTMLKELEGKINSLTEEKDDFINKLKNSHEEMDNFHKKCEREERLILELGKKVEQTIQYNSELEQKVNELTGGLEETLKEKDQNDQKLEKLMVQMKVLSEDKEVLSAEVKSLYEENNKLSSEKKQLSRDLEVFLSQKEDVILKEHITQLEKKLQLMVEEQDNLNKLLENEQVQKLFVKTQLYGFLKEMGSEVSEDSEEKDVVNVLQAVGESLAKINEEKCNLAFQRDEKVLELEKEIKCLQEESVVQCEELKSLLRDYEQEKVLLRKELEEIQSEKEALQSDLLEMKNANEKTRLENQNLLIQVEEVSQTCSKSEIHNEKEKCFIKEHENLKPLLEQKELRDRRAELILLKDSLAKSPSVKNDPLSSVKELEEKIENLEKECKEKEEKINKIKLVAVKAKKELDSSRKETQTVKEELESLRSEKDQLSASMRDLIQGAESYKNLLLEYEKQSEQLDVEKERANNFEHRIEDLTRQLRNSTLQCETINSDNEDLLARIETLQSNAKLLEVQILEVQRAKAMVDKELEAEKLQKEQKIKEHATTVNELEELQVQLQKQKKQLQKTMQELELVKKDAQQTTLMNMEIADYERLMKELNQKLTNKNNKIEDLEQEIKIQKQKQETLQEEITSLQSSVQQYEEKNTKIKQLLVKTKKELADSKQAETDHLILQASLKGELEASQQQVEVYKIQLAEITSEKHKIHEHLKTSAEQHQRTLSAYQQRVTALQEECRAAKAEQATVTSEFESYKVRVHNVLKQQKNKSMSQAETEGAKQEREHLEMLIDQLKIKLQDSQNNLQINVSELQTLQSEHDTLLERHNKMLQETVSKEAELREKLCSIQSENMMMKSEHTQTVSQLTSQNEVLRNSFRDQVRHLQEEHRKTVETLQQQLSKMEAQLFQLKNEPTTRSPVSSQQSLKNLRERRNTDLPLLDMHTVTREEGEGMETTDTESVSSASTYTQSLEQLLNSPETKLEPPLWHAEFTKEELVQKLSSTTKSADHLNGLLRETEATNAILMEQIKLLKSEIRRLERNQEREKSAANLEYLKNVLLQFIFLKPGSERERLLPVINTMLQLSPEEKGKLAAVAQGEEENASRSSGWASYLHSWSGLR
log2 fold change (IRAK-1-4 Inhibitor I): -0.046
log2 fold change (ibrutinib): -0.023
log2 fold change [1]: 0.105
log2 fold change (ralimetinib): 0.131
log2 fold change [2]: 0
log2 fold change [3]: -0.075
log2 fold change [4]: 0.111
log2 fold change (pinometostat): 0.198
log2 fold change [5]: 0.085
log2 fold change [6]: -0.091
log2 fold change [7]: -0.004
log2 fold change [8]: -0.012
log2 fold change [9]: -0.016
log2 fold change [10]: -0.031
log2 fold change (Nexturastat A): 0.322 (active)
log2 fold change (vemurafenib): 0.025
log2 fold change [11]: 0.01
log2 fold change [12]: 0.073
log2 fold change (givinostat): 0.05
log2 fold change (barasertib): -0.037

FBXO3 (UniProt Q9UK99)
Chain of UniProt Q9UK99 (Q9UK99 whole entry, looked up): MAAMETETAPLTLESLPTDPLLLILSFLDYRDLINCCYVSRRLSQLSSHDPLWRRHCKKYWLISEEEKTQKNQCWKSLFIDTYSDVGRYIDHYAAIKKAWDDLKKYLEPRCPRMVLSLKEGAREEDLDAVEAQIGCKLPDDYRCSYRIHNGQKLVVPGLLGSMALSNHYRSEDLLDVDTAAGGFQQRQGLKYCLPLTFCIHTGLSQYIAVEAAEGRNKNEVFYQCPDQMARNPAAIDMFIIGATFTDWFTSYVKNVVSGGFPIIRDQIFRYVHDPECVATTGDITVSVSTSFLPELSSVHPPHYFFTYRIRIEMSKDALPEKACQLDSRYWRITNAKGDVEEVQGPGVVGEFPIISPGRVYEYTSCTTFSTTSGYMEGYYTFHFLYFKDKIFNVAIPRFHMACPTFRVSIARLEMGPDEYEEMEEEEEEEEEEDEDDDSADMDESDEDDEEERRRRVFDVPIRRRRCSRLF
log2 fold change (IRAK-1-4 Inhibitor I): 0.038
log2 fold change (ibrutinib): -0.003
log2 fold change [1]: -0.008
log2 fold change (ralimetinib): 0.171
log2 fold change [2]: 0.021
log2 fold change [3]: -0.014
log2 fold change [4]: 0.031
log2 fold change (pinometostat): 0
log2 fold change [5]: 0.014
log2 fold change [6]: -0.047
log2 fold change [7]: -0.042
log2 fold change [8]: -0.08
log2 fold change [9]: 0
log2 fold change [10]: -0.018
log2 fold change (Nexturastat A): -0.043
log2 fold change (vemurafenib): -0.089
log2 fold change [11]: -0.025
log2 fold change [12]: -0.057
log2 fold change (givinostat): 0.049
log2 fold change (barasertib): -0.043

GLB1 (UniProt P16278)
Chain of UniProt P16278 (P16278 whole entry, looked up): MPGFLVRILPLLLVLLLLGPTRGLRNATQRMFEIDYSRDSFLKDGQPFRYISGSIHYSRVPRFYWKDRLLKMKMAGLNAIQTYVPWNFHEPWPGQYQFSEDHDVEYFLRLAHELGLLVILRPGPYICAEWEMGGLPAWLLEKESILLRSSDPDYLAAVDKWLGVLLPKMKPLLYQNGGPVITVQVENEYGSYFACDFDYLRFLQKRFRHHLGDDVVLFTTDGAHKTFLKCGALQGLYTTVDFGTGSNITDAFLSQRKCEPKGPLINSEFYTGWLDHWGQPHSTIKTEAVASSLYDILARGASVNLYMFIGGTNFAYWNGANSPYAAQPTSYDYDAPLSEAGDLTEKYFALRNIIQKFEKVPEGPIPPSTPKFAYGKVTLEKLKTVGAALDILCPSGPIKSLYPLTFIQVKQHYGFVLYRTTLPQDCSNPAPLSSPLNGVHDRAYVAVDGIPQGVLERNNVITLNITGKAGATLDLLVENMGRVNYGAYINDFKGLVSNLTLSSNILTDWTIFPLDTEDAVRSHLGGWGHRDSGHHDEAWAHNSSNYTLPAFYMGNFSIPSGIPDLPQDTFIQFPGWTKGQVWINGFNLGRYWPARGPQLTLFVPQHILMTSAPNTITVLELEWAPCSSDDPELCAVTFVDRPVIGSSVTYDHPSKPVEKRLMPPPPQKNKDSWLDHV
log2 fold change (IRAK-1-4 Inhibitor I): 0.041
log2 fold change (ibrutinib): 0.033
log2 fold change [1]: -0.005
log2 fold change (ralimetinib): -0.009
log2 fold change [2]: 0.048
log2 fold change [3]: -0.282 (active)
log2 fold change [4]: 0.062
log2 fold change (pinometostat): 0.021
log2 fold change [5]: 0.014
log2 fold change [6]: -0.015
log2 fold change [7]: -0.051
log2 fold change [8]: -0.026
log2 fold change [9]: -0.033
log2 fold change [10]: -0.038
log2 fold change (Nexturastat A): 0.086
log2 fold change (vemurafenib): -0.017
log2 fold change [11]: -0.007
log2 fold change [12]: 0.003
log2 fold change (givinostat): 0.002
log2 fold change (barasertib): -0.027

GNB2 (UniProt P62879)
Chain of UniProt P62879 (P62879 whole entry, looked up): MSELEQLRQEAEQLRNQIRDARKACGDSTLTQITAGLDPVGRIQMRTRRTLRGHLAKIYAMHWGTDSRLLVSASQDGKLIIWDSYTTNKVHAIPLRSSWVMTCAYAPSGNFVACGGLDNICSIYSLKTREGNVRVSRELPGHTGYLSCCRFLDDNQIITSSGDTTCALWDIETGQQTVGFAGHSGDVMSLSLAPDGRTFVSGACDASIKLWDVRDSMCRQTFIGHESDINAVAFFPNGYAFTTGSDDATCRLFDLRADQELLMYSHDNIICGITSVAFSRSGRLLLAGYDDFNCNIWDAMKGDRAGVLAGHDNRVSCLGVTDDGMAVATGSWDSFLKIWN
log2 fold change (IRAK-1-4 Inhibitor I): -0.021
log2 fold change (ibrutinib): 0.003
log2 fold change [1]: -0.013
log2 fold change (ralimetinib): 0.016
log2 fold change [2]: 0.013
log2 fold change [3]: 0.022
log2 fold change [4]: -0.025
log2 fold change (pinometostat): 0.016
log2 fold change [5]: -0.034
log2 fold change [6]: 0.076
log2 fold change [7]: 0.11
log2 fold change [8]: 0.018
log2 fold change [9]: -0.053
log2 fold change [10]: -0.018
log2 fold change (Nexturastat A): -0.023
log2 fold change (vemurafenib): 0.044
log2 fold change [11]: 0.036
log2 fold change [12]: 0.012
log2 fold change (givinostat): -0.019
log2 fold change (barasertib): -0.042

Reference: the supplement of paper PMC10849652
